# Measurements taken from the supplement of paper PMC6555819.
# Columns and labels:
# Test in all cases: PBM binding z-score (relative to random genomic background probes); higher = stronger binding; sequences stand for … in GC…GCGATTGACAGCGTAGAATGAAGG
# [1] = system: FXR:RXRa (NR concentration 270 nM, RXRa partner concentration 90 nM)
# How it was run: (§1)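 Ligand-free nuclear receptor dimers were applied to custom Agilent 4×180K protein-binding microarrays whose double-stranded probes carried direct-repeat seeds, single-nucleotide variants, half-site ablations and random human genomic background sequences in 34-nt variable regions. Incubation lasted 1 h. Binding z-scores were computed against the random background probes from regression-normalized fluorescence.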
# [2] = system: LXRa:RXRa (NR concentration 270 nM, RXRa partner concentration 90 nM)
# How it was run: as §1
# [3] = system: LXRa homodimer (NR concentration 270 nM)
# How it was run: as §1
# [4] = system: LXRb:RXRa (NR concentration 270 nM, RXRa partner concentration 90 nM)
# How it was run: as §1
# [5] = system: LXRb homodimer (NR concentration 270 nM)
# How it was run: as §1
# [6] = system: PPARa:RXRa (NR concentration 270 nM, RXRa partner concentration 90 nM)
# How it was run: as §1
# [7] = system: PPARg:RXRa (NR concentration 180 nM, RXRa partner concentration 90 nM)
# How it was run: as §1
# [8] = system: PPARg:RXRa 270nM:90nM, anti-RXR (NR concentration 270 nM, RXRa partner concentration 90 nM)
# How it was run: as §1
# [9] = system: PPARg:RXRa 30nM:10nM, anti-RXR (NR concentration 30 nM, RXRa partner concentration 10 nM)
# How it was run: as §1
# [10] = system: PPARg:RXRa 90nM:30nM, anti-RXR (NR concentration 90 nM, RXRa partner concentration 30 nM)
# How it was run: as §1
# [11] = system: PPARg:RXRa DBDmut IVT, anti-RXR (DBD mutation: RXRa K156A/R161A, NR concentration 270 nM, RXRa partner concentration 90 nM)
# How it was run: as §1
# [12] = system: PPARg:RXRa IVT, anti-PPARg (NR concentration 270 nM, RXRa partner concentration 90 nM)
# How it was run: as §1
# [13] = system: PPARg DBDmut:RXRa IVT, anti-PPARg (DBD mutation: PPARg1 K132A/R137A, NR concentration 270 nM, RXRa partner concentration 90 nM)
# How it was run: as §1
# [14] = system: PPARg DBDmut IVT, anti-PPARg (DBD mutation: PPARg1 K132A/R137A, NR concentration 270 nM)
# How it was run: as §1
# [15] = system: PPARg homodimer (NR concentration 180 nM)
# How it was run: as §1
# [16] = system: PXR:RXRa (NR concentration 270 nM, RXRa partner concentration 90 nM)
# How it was run: as §1
# [17] = system: PXR homodimer (NR concentration 270 nM)
# How it was run: as §1
# [18] = system: RARa:RXR (NR concentration 270 nM, RXRa partner concentration 90 nM)
# How it was run: as §1
# [19] = system: RARa homodimer (NR concentration 270 nM)
# How it was run: as §1
# [20] = system: RARb:RXRa (NR concentration 270 nM, RXRa partner concentration 90 nM)
# How it was run: as §1
Sequence,PBM binding z-score [1],PBM binding z-score [2],PBM binding z-score [3],PBM binding z-score [4],PBM binding z-score [5],PBM binding z-score [6],PBM binding z-score [7],PBM binding z-score [8],PBM binding z-score [9],PBM binding z-score [10],PBM binding z-score [11],PBM binding z-score [12],PBM binding z-score [13],PBM binding z-score [14],PBM binding z-score [15],PBM binding z-score [16],PBM binding z-score [17],PBM binding z-score [18],PBM binding z-score [19],PBM binding z-score [20]
AGAATGAGGTGATACGTAGATCAGGGAAGAAAGT,0.335,-0.0138,-0.435,-0.252,-0.444,1.52,1.16,1.16,0.448,0.958,4.06,2.23,1.58,0.564,0.0718,-0.029,0.133,0.117,-0.0248,0.411
CAAACTAGGTCACGAAAGGTCAAAGACGAATGAC,7.6,8.07,7.51,7.29,2.75,6.72,10.4,8.57,8.01,8.93,8.52,9.24,4.91,4.77,6.85,7.05,2.93,7.89,4.46,5.69
CGTCCAAGGTGAGCAGGTCAGTGAAAGCGACGTG,0.495,0.118,-0.619,0.202,-1.28,1.73,0.537,1.08,-0.475,0.388,1.99,2.14,-0.318,-0.865,0.43,0.116,-0.516,0.783,-0.389,2.67
CCTATTGGGCCATTCAGAGGTCATTGATCATATG,3,4.68,6.08,4.04,0.58,3.65,1.17,2.6,0.568,1.77,2.6,2.48,0.246,0.228,1.37,4.71,2.54,4.7,0.541,3.28
CGACCTAGGTCATCCAGGACAGTGAATACATTGA,5.2,3.44,0.586,2.78,0.0681,4.33,3.93,3.43,1.07,2.59,3.28,3.89,-0.0715,0.195,2.02,2.45,0.923,3.21,0.643,4
CAAACTAGCTCACGAAAGGTCAAAGTCGAATGAC,4.81,5.42,5.5,5.58,2.21,5.38,2.42,4.26,1.46,3.03,0.734,2.28,0.536,0.187,3.91,5.52,1.75,6.04,2.13,4.4
ATCTCAAGGTAAGACTCAGTTCAGTGAAGAACGC,0.749,0.642,0.594,0.258,0.655,0.216,0.033,0.104,0.217,0.104,0.2,0.426,0.753,0.498,0.782,1.47,1.54,0.694,1.1,0.614
GGAACGAGGGCAATTTGATAGCAGAGTTTGATGG,0.502,0.242,-0.405,0.427,-0.315,1,1.04,0.751,0.15,0.401,3.43,2.2,-0.942,-0.307,0.234,0.484,0.475,0.401,-0.342,1.64
GCATATAGGTAATACAAGGAGAAAGTCCGATTGT,0.156,-0.0258,-0.258,-0.357,-0.633,0.37,1.06,0.421,0.217,0.104,3.9,2.35,0.451,1,-0.266,-0.205,0.00189,0.277,0.43,-0.406
ATCTCTAGGTAAAGACAGTTCAGTGAATGCAAAT,0.377,2.43,0.934,0.745,0.542,0.628,0.336,0.491,0.147,0.518,2.12,1.73,0.488,0.666,0.86,1.61,1,0.704,1.05,0.625
CCCACTGGGCCAAAAAGGTCATTGATGCCGATAA,3.49,4.24,3.22,4.01,0.236,4.45,3.06,4.19,1.38,3.23,2.99,4.17,-1.05,-0.939,3.72,4.91,4.6,5.4,1.88,4.02
CAAACTCGGTCACAGAGGTCAAAGTCCGTGCGTA,5.99,6.29,7.24,5.29,2.04,5.72,5.27,6.24,3.25,5.58,5.32,6.01,1.83,1.84,5.93,6.25,8.31,6.39,2.88,4.75
TCATATAGGTAAAAGGTGAGAGTCGGTGTGGTAA,1.07,1.56,-0.0844,1.55,0.0234,4.75,8.85,8.5,7.77,10,5.3,4.91,2.38,1.33,1.91,1.43,0.171,2.43,1.17,1.77
